# Experimental data taken from PubChem BioAssay.
# Inconclusive results are not listed. Activity calls are given as the source filed them.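 How the source made its calls, unless noted: active means viability at or below 27.92% in each of two runs, the all-compound median minus 4 SD; inconclusive means no clear call, values can overlap the other calls; inactive means the rest.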
# Tests used:
# [1] = reducers of endogenous Her2 protein level, primary screen, SKBR3 breast tumor cells, AlphaScreen, ATP viability (AID 461;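 active means Her2 level under about 52% in both replicate screens, with viability over 70% of control, limit read from the data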;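 on Her2 level: lower value means less Her2 protein in the cells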;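 on viability: percent of carrier control wells set as 100% viability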); conditions: 18-24 h, measured here: SKBR3 viability, ATP luminescence, at 10 µM
# [2] = molecular target: Receptor tyrosine-protein kinase erbB-2 (Homo sapiens) (UniProt P04626); assay: as above; conditions: 18-24 h, at 10 µM, stronger effect = lower value
# Sequence of Receptor tyrosine-protein kinase erbB-2 (Homo sapiens) (P04626 whole entry, looked up): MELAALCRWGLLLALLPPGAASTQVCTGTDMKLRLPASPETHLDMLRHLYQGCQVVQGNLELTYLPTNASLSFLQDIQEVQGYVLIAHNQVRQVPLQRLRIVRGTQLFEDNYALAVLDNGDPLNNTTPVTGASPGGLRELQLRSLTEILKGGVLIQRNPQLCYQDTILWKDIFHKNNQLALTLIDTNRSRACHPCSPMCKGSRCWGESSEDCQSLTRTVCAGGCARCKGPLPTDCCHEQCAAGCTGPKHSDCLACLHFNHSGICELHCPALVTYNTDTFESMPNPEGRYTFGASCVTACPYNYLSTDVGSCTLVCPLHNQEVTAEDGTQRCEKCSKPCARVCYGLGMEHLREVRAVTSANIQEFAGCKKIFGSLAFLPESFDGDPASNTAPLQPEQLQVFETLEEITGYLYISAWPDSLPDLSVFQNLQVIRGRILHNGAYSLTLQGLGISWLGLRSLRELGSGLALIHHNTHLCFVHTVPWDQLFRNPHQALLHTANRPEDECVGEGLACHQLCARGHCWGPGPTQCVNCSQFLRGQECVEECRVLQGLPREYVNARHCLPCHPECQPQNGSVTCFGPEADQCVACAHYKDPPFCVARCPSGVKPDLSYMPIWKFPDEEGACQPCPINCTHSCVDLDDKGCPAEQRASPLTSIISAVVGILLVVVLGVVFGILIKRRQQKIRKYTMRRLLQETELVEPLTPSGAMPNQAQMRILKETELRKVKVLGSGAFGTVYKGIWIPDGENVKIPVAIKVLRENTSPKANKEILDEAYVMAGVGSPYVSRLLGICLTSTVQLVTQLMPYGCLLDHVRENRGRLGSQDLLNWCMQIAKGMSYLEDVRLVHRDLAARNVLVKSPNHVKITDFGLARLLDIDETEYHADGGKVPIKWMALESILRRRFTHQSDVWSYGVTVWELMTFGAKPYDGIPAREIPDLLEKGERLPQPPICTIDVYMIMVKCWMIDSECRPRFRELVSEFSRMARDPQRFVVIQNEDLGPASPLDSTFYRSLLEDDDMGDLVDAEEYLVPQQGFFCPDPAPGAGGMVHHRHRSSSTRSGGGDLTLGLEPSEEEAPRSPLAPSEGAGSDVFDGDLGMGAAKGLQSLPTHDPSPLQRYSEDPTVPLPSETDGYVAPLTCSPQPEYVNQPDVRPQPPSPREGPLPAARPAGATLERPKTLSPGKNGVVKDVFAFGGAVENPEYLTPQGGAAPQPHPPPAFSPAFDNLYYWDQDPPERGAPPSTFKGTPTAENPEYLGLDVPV
# [3] = SK-BR-3 cell growth inhibitors, pilot screen, 24 h, human (AID 572;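 active means viability at or below 10% of carrier control in both of two separate runs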;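 further: compound exposure lasted between 18 and 24 h rather than exactly 24 h; 100% = carrier-treated control wells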); conditions: SK-BR-3 viability, CellTiter-Glo luminescence, at 10 µM, stronger effect = lower value
# [4] = HUVEC growth inhibition – cell-based, human, primary screen (AID 575;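 active means viability at or below 30% in both replicate assays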;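 further: 100% = median of untreated cell wells with 0.1% DMSO on each plate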); conditions: HUVEC proliferation, CellTiter-Glo luminescence, 72 h; at 10 µM; stronger effect = lower value
# [5] = growth inhibitors of H69AR lung tumor, primary screen, human, duplicate replicates (AID 580;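 active means viability at or under a set limit in both replicates, limit being median viability minus 3 SD, cut at about 48% in these data, passing the limit was not always enough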;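 further: 100% = mean luminescence of untreated wells and 0% = no signal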); conditions: H69AR lung tumor cells viability, ATP luminescence, 72 h; at 10 µM; stronger effect = lower value
# [6] = reversal of MRP1-mediated doxorubicin resistance, pilot screen, H69AR cells, doxorubicin co-treatment (AID 601;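 active means viability loss from added drug above about 55%, and viability with drug at most 40%, in both replicates, limit read from the data, passing the limit was not always enough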); conditions: CellTiter-Glo, 72 h, at 10 µM; for differential viability (reversal): stronger effect = higher value
# [7] = 384-well plate pilot, post-Golgi transport modulator project, inhibition of yeast transport mutant growth (AID 636; in the data active means inhibition above about 31%); conditions: absorbance 615 nm, about 18 h, stronger effect = higher value
# [8] = growth suppression of yeast trafficking mutant, preliminary HTS, modulators of trafficking downstream of Golgi apparatus project, 1536-format plate, OD 615 nm (AID 637; in the data active means inhibition above about 30%); conditions: yeast transport mutant growth, absorbance 615 nm, 18 h; stronger effect = higher value
# [9] = OD615 S. cerevisiae growth inhibition, permissive medium, pilot counter-assay, permissive growth control for S. cerevisiae lifespan shortening project (AID 705;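 active means growth inhibition above 25% in both replicates, a cutoff set 3 SD above the mean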); conditions: OD615, 24 h, at 10 µM, stronger effect = higher value
# [10] = Restrictive medium S. cerevisiae growth inhibition, OD615, pilot screen of yeast lifespan reduction project, restrictive growth control (AID 706;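 active means growth inhibition above a set limit, 3 SD over mean compound inhibition, in both replicates, cut at about 43% in these data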;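 further: modified DeaD lifespan yeast strain shifted to restrictive glucose medium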); conditions: OD615, 48 h, at 10 µM, stronger effect = higher value
# [11] = viability gain of MRP-1-high H69AR cells under doxorubicin, pilot screen, MRP-1 activator project, CellTiter-Glo, duplicate (AID 807;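 active means viability increase at or above a cutoff of the median across tested compounds plus 3 SD, cut at about 8.5% in these data, passing the limit was not always enough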;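 further: compound pretreatment 18-22 h then 72 h combined with doxorubicin; 0% = doxorubicin alone and 100% = vehicle without doxorubicin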); conditions: H69AR viability with doxorubicin, CellTiter-Glo luminescence; at 10 µM; stronger effect = higher value
# [12] = growth suppression of beta-catenin knockout HCT116, pilot screen, human colon tumor cells (AID 823;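 active means cell viability at or below a set limit in both duplicate runs, the limit being the all-compound median minus 4 SD, cut at about 23% in these data, passing the limit was not always enough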;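 further: 0% = wells killed by 20 µM Hyamine and 100% = untreated DMSO cell wells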); conditions: CellTiter-Glo, 60 h, at 10 µM, stronger effect = lower value
# [13] = growth suppression of PTEN-deleted HCT116, pilot screen, cell-based, HCT116 clonal line, CellTiter-Glo (AID 824); conditions: 60 h, at 10 µM, stronger effect = lower value;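 further: 0% = 20 µM Hyamine control and 100% = vehicle cell control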
# [14] = RAM signaling pathway blockade in yeast – S. cerevisiae, Pdr1DBD-CYC8 efflux-inhibited sensitized strain, primary screen (AID 1298;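 active means RAM network inhibition above 8.4% in each of two replicates, 3 SD over the compound average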;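 further: 0% = DMSO untreated cells without growth and 100% = 10 µM 1-NA-PP1 full growth; higher means more yeast growth rescued from 5-FOA killing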); conditions: S. cerevisiae cbk1-as DSE1-URA3 strain, 5-FOA growth OD615, 2 d; at 50 µM; stronger effect = higher value
# [15] = inhibitors of the yeast RAM network, pilot screen, dse1pr::URA3 reporter, 5-FOA selection (AID 869;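 active means inhibition over a set limit, the all-compound mean plus 3 SD, in both replicate runs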;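 further: 0% = DMSO wells with no growth and 100% = 10 µM 1-NA-PP1 with full growth; RAM network block rescues cells from 5-FOA so hits raise OD615 growth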); conditions: S. cerevisiae dse1pr::URA3 5-FOA growth, OD615, 2 d; at 10 µM; stronger effect = higher value; strain carries analog-sensitive mutant Cbk1 kinase
# [16] = H69AR cells + 2 uM doxorubicin, measured here: viability with 2 uM doxorubicin, stronger effect = lower value
# [17] = H69AR cells, compound alone cytotoxicity
Structure (SMILES),viability [1] [%],Her2 level [2],viability [3],viability [4],viability [5],differential viability (reversal) ([6]; H69AR cells + 2 uM doxorubicin),"viability [6, 16] [%]","viability [6, 17] [%]",inhibition [7],inhibition [8],growth inhibition [9],growth inhibition [10],viability increase [11],viability [12],viability [13],RAM network inhibition [14],inhibition [15]
O=C(NC1CCCc2ccccc21)c1ccc(CNc2c(N3CCOCC3)c(=O)c2=O)cc1 (configuration not stated),86.5,100% (inactive),86.5% (inactive),95.5% (inactive),91.7% (inactive),14.2% (inactive),77.5,91.7,1.79% (inactive),2.67% (inactive),-3.71% (inactive),-2.73% (inactive),-3.89% (inactive),89.1% (inactive),59.3% (inactive),6.53% (inactive),
COc1ccccc1-n1c(=O)[nH]c2c(C(N)=O)nc(CC(C)C)nc21,81,109% (inactive),81% (inactive),96.8% (inactive),80.4% (inactive),-12.7% (inactive),93,80.4,-2.93% (inactive),-2.17% (inactive),-15.9% (inactive),-13.4% (inactive),-2.94% (inactive),97.9% (inactive),99.5% (inactive),2.83% (inactive),1.01% (inactive)
Cc1[nH]c2ccccc2c(=O)c1CN1CCCCC1,99,103% (inactive),99% (inactive),101% (inactive),90.5% (inactive),-0.56% (inactive),91.1,90.5,-4.29% (inactive),-3.67% (inactive),-17.1% (inactive),-15.9% (inactive),-0.38% (inactive),97.3% (inactive),105% (inactive),-0.21% (inactive),0.515% (inactive)
CC1CCN(S(=O)(=O)c2cccc(C(=O)Nc3ccccn3)c2)CC1,86,104% (inactive),86% (inactive),86.7% (inactive),94.3% (inactive),-2.55% (inactive),96.8,94.3,4.1% (inactive),1.83% (inactive),8.12% (inactive),3.79% (inactive),-1.96% (inactive),93.9% (inactive),97.7% (inactive),4.54% (inactive),-0.08% (inactive)
CC(Oc1ccc2oc(-c3ccccc3)c(C(=O)O)c2c1)C(=O)O (configuration not stated),95.5,77.5% (inactive),95.5% (inactive),103% (inactive),103% (inactive),6.43% (inactive),96.3,103,-4.86% (inactive),-6% (inactive),-7.27% (inactive),2.06% (inactive),-1.56% (inactive),99.3% (inactive),102% (inactive),4.67% (inactive),1.73% (inactive)
Cc1ccc(N2CCN(S(=O)(=O)N(C)C)CC2)c(C)c1,98.5,116% (inactive),98.5% (inactive),90.6% (inactive),83.5% (inactive),-9.57% (inactive),93.1,83.5,1.73% (inactive),1.17% (inactive),-11.1% (inactive),-7.42% (inactive),0.57% (inactive),90.6% (inactive),88.1% (inactive),6.03% (inactive),2.69% (inactive)
COc1ccccc1S(=O)(=O)Cc1ccc(C(=O)N2CCN(c3ccc(C)cc3)C(C)C2)o1 (configuration not stated),82.5,64.5% (inactive),82.5% (inactive),52.4% (inactive),7.92% (active),-48.4% (inactive),56.3,7.92,-1.07% (inactive),1.64% (inactive),4.27% (inactive),-15.2% (inactive),-6.26% (inactive),43.2% (inactive),36.8% (inactive),5.28% (inactive),0.41% (inactive)
COc1ccc(-c2nnc(SCC(=O)NC(C)c3ccccc3)o2)cc1 (configuration not stated),94,102% (inactive),94% (inactive),82% (inactive),100% (inactive),5.95% (inactive),94.4,100,1.87% (inactive),2.33% (inactive),-4.83% (inactive),-1.46% (inactive),-3.41% (inactive),90.8% (inactive),89.8% (inactive),6.94% (inactive),1.37% (inactive)
CC12CN3CC(C)(CN(C1)C3c1ccc(Cl)cc1Cl)C2=O (configuration not stated),97,102% (inactive),97% (inactive),101% (inactive),80.9% (inactive),-7.23% (inactive),88.2,80.9,-2.67% (inactive),-3% (inactive),-17.2% (inactive),-1.12% (inactive),-2.71% (inactive),93.4% (inactive),95.3% (inactive),-0.11% (inactive),1.56% (inactive)
CC1Cc2nc(SCC(N)=O)n(Cc3ccccc3)c(=O)c2S1 (configuration not stated),88.5,100% (inactive),88.5% (inactive),93.7% (inactive),88.3% (inactive),8.68% (inactive),79.6,88.3,-3.6% (inactive),-4.67% (inactive),-18.9% (inactive),-26.3% (inactive),-1.84% (inactive),95.3% (inactive),90.9% (inactive),1.84% (inactive),1.32% (inactive)
CCOc1cc(C2CC(=O)N3CN(C4CCCCC4)CSC3=C2C#N)ccc1O (configuration not stated),85,108% (inactive),85% (inactive),113% (inactive),87.3% (inactive),-13.7% (inactive),101,87.3,1.92% (inactive),2% (inactive),41.6% (active),76% (active),-4.1% (inactive),105% (inactive),95.1% (inactive),2.85% (inactive),0.17% (inactive)
CCCCN(CC)CCNC(=O)c1cc2c(C)nc3ccccc3c2o1,91,95.5% (inactive),91% (inactive),63.6% (inactive),85.3% (inactive),2.99% (inactive),82.4,85.3,-5.73% (inactive),-4.43% (inactive),10% (inactive),1.23% (inactive),-3.49% (inactive),75% (inactive),84% (inactive),2.07% (inactive),0.07% (inactive)
CCOCCCNC(=O)CN1CCN(Cc2ccccc2C)C1=O,83.5,96% (inactive),83.5% (inactive),97.8% (inactive),97% (inactive),7.06% (inactive),89.9,97,-6.8% (inactive),-7.7% (inactive),-4.88% (inactive),6.12% (inactive),0.02% (inactive),94.7% (inactive),86.8% (inactive),1.29% (inactive),1.54% (inactive)
c1ccc(Cn2nnc3c(N4CCCCCC4)ncnc32)cc1,94,88% (inactive),94% (inactive),57.5% (inactive),69.9% (inactive),-13.9% (inactive),83.8,69.9,-5.87% (inactive),2.83% (inactive),-13% (inactive),-8.65% (inactive),-0.65% (inactive),40% (inactive),33.6% (inactive),5.41% (inactive),0.74% (inactive)
CCOC(=O)c1c(C)n(OCc2ccccc2)c2ccc3c(no[n+]3[O-])c12,60,78.5% (inactive),60% (inactive),64.8% (inactive),52.9% (inactive),-14.2% (inactive),67.1,52.9,-3.24% (inactive),-2.95% (inactive),-12.4% (inactive),-11.1% (inactive),-3.24% (inactive),62.8% (inactive),62.9% (inactive),5.8% (inactive),1.99% (inactive)
CCOC(=O)c1ccc(NC(=O)Cn2cc3c(n2)CCC(C)C3)cc1 (configuration not stated),91.5,92% (inactive),91.5% (inactive),91.4% (inactive),91.9% (inactive),-7.62% (inactive),99.5,91.9,-2.8% (inactive),-2.13% (inactive),-3.82% (inactive),5.5% (inactive),0.35% (inactive),102% (inactive),106% (inactive),6.92% (inactive),1.92% (inactive)
Cc1c(C#N)c2ncnc(-c3ccccc3)c2n1-c1ccccc1,106,101% (inactive),106% (inactive),85.5% (inactive),71.8% (inactive),52.5% (inactive),19.3,71.8,-3.64% (inactive),-4.92% (inactive),-10.9% (inactive),-15.3% (inactive),-5.64% (inactive),91% (inactive),85.9% (inactive),5.06% (inactive),0.395% (inactive)
CCOC(=O)C1=C(C)NC(=O)NC1c1ccc(Br)s1 (configuration not stated),119,102% (inactive),119% (inactive),103% (inactive),108% (inactive),24.9% (inactive),83.5,108,-6.53% (inactive),4.03% (inactive),-10.5% (inactive),-15.3% (inactive),-0.63% (inactive),92.8% (inactive),89.7% (inactive),3.71% (inactive),0.86% (inactive)
CC(=O)Nc1ccc(N=Cc2ccc[nH]2)cc1,97.5,87.5% (inactive),97.5% (inactive),95.3% (inactive),88.5% (inactive),-1.47% (inactive),90,88.5,1.28% (inactive),-5.5% (inactive),-11.4% (inactive),-5.65% (inactive),-1.9% (inactive),90.7% (inactive),92.8% (inactive),3.68% (inactive),0.435% (inactive)
